Tested on: Plasmodium falciparum
Test: GSK_TCMDC: Inhibition of Plasmodium falciparum 3D7 in whole red blood cells, using parasite LDH activity as an index of growth. Test compounds present at 2uM
Type: functional

Row | SMILES | Inhibition
1 | CN(c1ncc(-c2cccc(CNCc3ccccc3O)c2)cn1)C1CCCCC1 | 95%
2 | Cc1ccc(F)cc1S(=O)(=O)Nc1ccc(CCN2CCC(N3CCCCC3)CC2)cc1 | 99%
3 | CCCNC(=O)C1Cc2c([nH]c3ccc(Br)cc23)C2(CCN(CCc3ccccc3)CC2)N1 (stereo not given) | 99%
4 | Clc1cccc(C=NN=c2cc[nH]c3ccccc23)c1 | 100%
5 | Cc1cc2c(cc1C(F)(F)F)N(C(=O)Nc1ccc(OCCN(C)C)c(C(F)(F)F)c1)CC2.Cl | 93%
6 | Nc1c2ccccc2nc2ccc(-c3ccccc3)cc12 | 100%
7 | CN1CCN(Cc2ccc(-c3ccc4c(Nc5cc(O)c(F)cc5Cl)ccnc4c3)o2)CC1 | 100%
8 | COc1ccc(NC(=O)Nc2cccc(-c3cccc(-c4nc5ccccc5[nH]4)c3)c2)cc1 | 100%
9 | CC(=O)Oc1c(C2CCN(CCCCNC(=O)c3ccc(NC(=O)c4ccc(Cl)cc4)cc3)CC2)ccc2c1CCCC2 | 100%
10 | O=C(NC1CCCc2ccccc21)[C@@H]1CCCN1C(=O)c1ccc(O)c(-c2ccc(Cl)c(Cl)c2)c1 (stereo not given in full) | 99%
11 | CCN(CC)Cc1cc(NC(=O)c2ccccc2O)ccc1Oc1ccc(Cl)cc1.Cl | 98%
12 | COc1cc(NC(=O)c2nn(CCCN3CCC(N4CCCC4)CC3)cc2-c2ccc(Cl)c(Cl)c2)cc(OC)c1OC | 100%
13 | N#Cc1ccc(N2C[C@@H](OCc3ccccc3)C[C@H]2C(=O)NCCC(c2ccccc2)c2ccccc2)c2ccccc12 | 93%
14 | CCOc1cc(C(=O)NC2CCN(Cc3ccccc3)CC2)ccc1-c1nc2cc(Cl)ccc2[nH]1 | 100%
15 | Cc1cc(N)nc2ccc(-c3ccc(CN)cc3)cc12 | 100%
16 | CC(C)N(CC(=O)c1ccc(O)c(C(=O)O)c1)Cc1ccccc1.Cl | 97%
17 | Cl.NC1=NC(CCc2ccccc2)N(c2ccc(Cl)cc2)C(N)=N1 (stereo not given) | 94%
18 | COc1ccc2nccc([C@@H](O)CN3CCC(NC(=O)C(=O)c4c[nH]c5c(C)cccc45)CC3)c2c1 | 100%
19 | Cc1c(F)cc(C(=O)NC2CC2)cc1-c1ccc2c(cnn2S(=O)(=O)c2ccc(F)c(F)c2)c1 | 91%
20 | O=C(O)C(F)(F)F.Oc1ccc(CCNc2nc(NCCOc3cccc4ccccc34)nc(N3CCNCC3)n2)cc1 | 96%

Row | SMILES | Inhibition
21 | Cc1ccc(CNc2ccc3ncc(-c4cccc(C(=O)NCCN(C)C)c4)n3n2)c(C)c1 | 100%
22 | CCN(CC)C(=O)c1cccc(C=Cc2ccc(-c3c(C)[nH]c(C)c(Cl)c3=O)cc2)c1 | 96%
23 | Cc1cc(NCCC(=O)Nc2ccccc2)nc(NCCc2ccc(F)cc2)n1.O=C(O)C(F)(F)F | 100%
24 | CCn1ccc2c(N3CCCCS3(=O)=O)cc(C(=O)N[C@@H](Cc3ccccc3)[C@H](O)CNC(C)(C)c3cccc(C(F)(F)F)c3)cc21 | 97%
25 | CCc1ccc2c(c1O)CCN(C)C2Cc1ccccc1Cl.Cl (stereo not given) | 99%
26 | COc1ccc(C(=O)NC(Nc2ccc([N+](=O)[O-])cc2)C(Cl)(Cl)Cl)cc1 (stereo not given) | 95%
27 | CN1CCN(c2ccnc3cc4c(cc23)N(C(=O)Nc2ccc3c(c2)CCCC3=O)CC4)CC1.Cl | 100%
28 | O=C(Cc1ccc(Cl)cc1)Nc1cc(Cl)ccc1Cn1cnc(N2CCNCC2)cc1=O.O=C(O)C(F)(F)F | 97%
29 | COc1ccc(Br)cc1/C=C/C(=O)Nc1ccc2c(c1)CCCN(C)C2 | 84%
30 | COc1ccccc1N1CCN(CCCCN(C(=O)Nc2cccc(Cl)c2)C(=O)Nc2cccc(Cl)c2)CC1.Cl | 100%
31 | CCOC(=O)c1ccc(N2CCCCC2)c(NC(=O)C(Cl)(Cl)Cl)c1 | 96%
32 | COc1ccc(NC(=O)/C=C/c2ccccc2Cl)cc1OCCN1CCC(O)(c2ccc(Cl)c(C(F)(F)F)c2)CC1.Cl | 100%
33 | O=C(/C=C/c1ccc(Cl)c(Cl)c1)NCCCCCN1CCC(NC(=O)Nc2cc(Cl)ccc2Cl)CC1 | 99%
34 | COc1ccc(N2CCN(CCCCNC(=O)c3ccc(NC(=O)c4ccc(C(F)(F)F)cc4)cc3)CC2)c(OC)c1 | 100%
35 | COc1ccc2nc(C)cc(Nc3ccc(Oc4ccc(Cl)cc4)c(Cl)c3)c2c1 | 100%
36 | FC(F)(F)c1ccc2[nH]ccc(=NN=Cc3ccc(Cl)cc3)c2c1 | 100%
37 | COc1ccccc1NC(=O)Nc1cccc(-c2cccc(-c3nc4cccc(C)c4[nH]3)c2)c1 | 100%
38 | FC(F)(F)c1ccc2[nH]c(-c3ccc(-c4cccc(CNCC5CCCO5)c4)s3)nc2c1.O=C(O)C(F)(F)F (stereo not given) | 99%
39 | COc1cc(Nc2nc(N)c3cc(OC)c(OC)cc3n2)cc(OC)c1.Cl | 100%
40 | O=C(Nc1ccc(C(F)(F)F)cc1)c1cccc(S(=O)(=O)NC2CCN(CC3CCCCC3)C2)c1.O=C(O)C(F)(F)F (stereo not given) | 98%

Reference: ChEMBL document CHEMBL1157539, “Thousands of chemical starting points for antimalarial lead identification” (Nature, 2010)
